Data reported in PubChem BioAssay.

Key:
[1] = test system: Human papillomavirus type 1a protein E7 (residues 44-93); test: small molecules binding HPV E7 44-93 – biochemical, small-molecule microarray, residues 44-93, 635 nm fluorescence, primary screen (AID 1108); settings: fluorescence 635 nm, higher = more signal;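 note: E7 fragment applied at 1 µg/mL in TBST for 1 h at 4 C; score combines spot fluorescence with its signal to noise ratio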
[2] = hepatitis C replication reporter changes, two-sided – Huh7 cells, luciferase reporter, HCV replication inhibitor project, primary screen (AID 1109); settings: Huh7 HCV replicon luciferase reporter, 48 h; higher = more signal;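 note: huh7 hepatoma cells harbouring a luciferase neomycin HCV replicon reporter; luciferase luminescence as measure of HCV replicon replication; test concentration not given here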
[3] = molecular target: Left-right determination factor 2 (Homo sapiens) (UniProt O00292); test: small molecules binding LEFTY2 protein – biochemical, small-molecule microarray, 635 nm fluorescence scan, primary screen (AID 1110); settings: higher = more signal
Chain of Left-right determination factor 2 (Homo sapiens) (O00292 whole entry, looked up): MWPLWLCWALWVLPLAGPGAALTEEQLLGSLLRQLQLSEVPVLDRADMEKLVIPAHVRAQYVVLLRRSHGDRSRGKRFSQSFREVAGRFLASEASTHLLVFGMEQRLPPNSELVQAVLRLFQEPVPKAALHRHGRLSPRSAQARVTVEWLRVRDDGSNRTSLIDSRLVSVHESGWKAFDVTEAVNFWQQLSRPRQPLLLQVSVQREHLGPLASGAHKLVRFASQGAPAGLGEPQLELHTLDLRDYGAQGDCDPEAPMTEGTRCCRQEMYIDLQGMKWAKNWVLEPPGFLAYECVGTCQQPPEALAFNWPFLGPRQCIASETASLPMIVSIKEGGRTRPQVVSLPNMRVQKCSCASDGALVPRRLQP

[4] = molecular target: Calmodulin-1 (Homo sapiens) (UniProt P0DP23); test: small molecules binding calmodulin-1 with EGTA – biochemical, small-molecule microarray, Cy5-labelled CALM1, profiling panel (AID 1111); settings: Cy5-CALM1 binding fluorescence, higher = more signal;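 note: labelled calmodulin applied in Tris saline Tween buffer holding calcium plus EGTA and DTT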
[5] = molecular target: Calmodulin-1 (Homo sapiens) (UniProt P0DP23); test: small molecules binding Ca-loaded calmodulin-1 – biochemical, small-molecule microarray, Cy5-labelled CALM1, plus calcium, artefact control for SMM control-protein annotation, profiling panel (AID 1112); settings: Cy5-CALM1 binding fluorescence, higher = more signal;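 note: score merges spot fluorescence with signal to noise from triplicate slides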
[6] = probe aWnt5a binding to arrayed compounds – biochemical, biotinylated probe, 635/667 nm fluorescence, primary screen (AID 1113); settings: small-molecule microarray, higher = more signal;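 note: score merges 667 nm fluorescence intensity with signal-to-noise per printed feature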
[7] = probe aShh binding to arrayed compounds – biochemical, biotinylated probe, 635/667 nm fluorescence, primary screen (AID 1114); settings: small-molecule microarray, higher = more signal;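 note: probe is biotin-labelled aShh protein from a stem cell growth factor screen; measures binding of labelled protein to compounds printed on the slide; score merges feature fluorescence at 667 nm with signal-to-noise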
[8] = probe aNog binding to arrayed compounds – biochemical, biotinylated probe, 635/667 nm fluorescence, primary screen (AID 1115); settings: small-molecule microarray, higher = more signal;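 note: probe is biotinylated aNog protein used at 0.15 µg/mL for 1 h at 4 C; z-score combines 667 nm fluorescence of each spot with its signal to noise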
[9] = molecular target: Torsin-1A-interacting protein 1 (Homo sapiens) (UniProt Q5JTV8); test: compound microarray binding of lysate hLAP1 – cell lysate, small-molecule microarray, COS7 lysate, 635/667 nm fluorescence, primary screen (AID 1116); settings: 635 nm fluorescence, higher = more signal
Chain of Torsin-1A-interacting protein 1 (Homo sapiens) (Q5JTV8 whole entry, looked up): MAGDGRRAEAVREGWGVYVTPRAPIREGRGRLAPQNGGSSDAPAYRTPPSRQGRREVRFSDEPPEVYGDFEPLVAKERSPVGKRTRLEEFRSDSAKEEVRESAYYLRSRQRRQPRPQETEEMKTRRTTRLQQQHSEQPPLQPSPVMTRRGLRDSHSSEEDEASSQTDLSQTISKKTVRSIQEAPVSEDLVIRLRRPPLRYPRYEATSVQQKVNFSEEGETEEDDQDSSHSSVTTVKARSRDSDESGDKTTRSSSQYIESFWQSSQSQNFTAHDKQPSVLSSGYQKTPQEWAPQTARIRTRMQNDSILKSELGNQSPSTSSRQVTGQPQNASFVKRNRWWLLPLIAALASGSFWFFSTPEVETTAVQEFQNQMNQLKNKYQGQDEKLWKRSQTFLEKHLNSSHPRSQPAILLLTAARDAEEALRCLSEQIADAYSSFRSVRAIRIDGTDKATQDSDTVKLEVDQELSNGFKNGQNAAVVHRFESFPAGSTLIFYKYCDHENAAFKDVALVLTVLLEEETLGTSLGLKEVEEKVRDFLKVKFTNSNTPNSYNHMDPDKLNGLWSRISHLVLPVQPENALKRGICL

[10] = molecular target: Alpha-bungarotoxin (Bungarus multicinctus) (UniProt P60615); test: compounds binding labelled alpha-BTX control protein – biochemical, small-molecule microarray, Alexa647 label, 635/667 nm fluorescence, artefact control for SMM control protein annotation, profiling panel (AID 1117); settings: alpha-BTX-A647 binding fluorescence, higher = more signal
Chain of Alpha-bungarotoxin (Bungarus multicinctus) (P60615 whole entry, looked up): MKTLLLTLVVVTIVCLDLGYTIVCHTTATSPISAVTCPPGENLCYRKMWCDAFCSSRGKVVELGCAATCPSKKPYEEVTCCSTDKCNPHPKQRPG

SMILES | composite z-score [1] | z-score [2] | composite z-score [3] | composite z-score [4] | composite z-score [5] | composite z-score [6] | composite z-score [7] | composite z-score [8] | composite z-score [9] | composite z-score [10]
[N-]=[N+]=NCc1ccccc1[C@@H]1OC(c2ccc(OCCCO)cc2)=N[C@]1(CCS(=O)(=O)c1ccccc1)C(=O)N1CCOCC1 | 1.41 | -1.82 | -0.141 | 1.72 | 0.443 | 0.0357 | 0.0381 | 0.113 | 2 | 2.04
COC(=O)[C@@]1(Cc2ccccc2)[C@H]2c3cc(C(=O)N4CCCC4)n(Cc4c(CO)[nH]cc(C)c4=O)c3C[C@H]2CN1C(=O)c1ccccc1 | -0.596 | -0.783 | -0.169 | 1.71 | 0.893 | 0.0775 | -0.181 | 1.28 | 2.02 | 0.546
C[C@H]1C2[C@H](Cc3ccccc3)NC(=O)[C@]23C(=O)NCC(=O)N2CCC[C@H]2C(=O)NC/C=C/CCC/C=C/C3[C@@H]2O[C@]12C (stereo not given in full) | -0.484 | 0.478 | -0.693 | -0.738 | -1.2 | -0.0075 | -0.138 | -0.387 | -0.106 | -0.65
COC(=O)C[C@H]1O[C@@H](CCc2ccccc2)[C@@H](C)[C@@H]1[Si](C)(C)c1ccc(OC)cc1 | -0.504 | -0.638 | -0.0374 | -0.606 | 0.125 | -0.232 | -0.439 | -0.266 | -0.562 | -0.763
O=C(NCc1ccccc1)[C@@H]1c2ccccc2C(=O)N(C2Cc3ccccc3C2)[C@H]1c1ccc(CO)cc1 | -0.146 | -0.51 | -0.322 | 0.158 | 0.229 | -0.101 | 0.194 | 1.13 | 0.628 | 1.22
COc1ccc(C(=O)Nc2cccc(CN3C(=O)[C@]4(O[C@H](CCn5cc(CCO)nn5)[C@@H]([Si](C)(C)c5ccc(OC)cc5)[C@@H]4C)c4ccccc43)c2)cc1 | 1.31 | -5.09 | 0.785 | 0.628 | -0.0319 | -0.0685 | -0.0769 | 0.0471 | 0.456 | 0.547
[N-]=[N+]=NCc1ccccc1[C@H]1OC(c2ccc(OCCCO)cc2)=N[C@@]1(Cc1ccccc1)C(=O)N1CCCCC1 | 1.37 | -2.55 | 0.198 | 1.23 | 0.0298 | 0.195 | -0.0243 | -0.768 | 0.249 | 1.43
CCOC(=O)C[C@H]1[C@H](OC(=O)c2ccc(-c3ccccc3)cc2)[C@@H](NC(=O)c2ccccc2)c2cc(OCCCO)ccc2N1C(=O)c1ccc2ccccc2n1 | 1.29 | -1.09 | -0.196 | 1.2 | 0.963 | -0.0643 | -0.0011 | 0.176 | 0.629 | 0.552
C=CC[C@@]1(C(=O)N2CCCCC2)N=C(c2ccc(OCCCO)cc2)O[C@@H]1c1ccccc1CN=[N+]=[N-] | 1.48 | -2.39 | 0.0868 | 1.75 | 0.797 | 0.104 | 0.57 | 1.18 | 1.76 | 2.05
COCCOC(=O)N1C(=O)[C@@]2(c3cc(C#CC4(O)CCCCCC4)ccc31)[C@H](C(=O)Nc1nc3ccccc3s1)[C@H]1C(=O)O[C@H](c3ccccc3)[C@H](c3ccccc3)N1[C@@H]2c1ccc(OCCO)cc1 | 1.31 | -2.33 | 0.726 | 0.693 | -0.271 | -0.169 | 0.138 | 0.0824 | -0.105 | 1.21
COc1ccc([Si](C)(C)[C@@H]2[C@@H](CCn3cc(CCO)nn3)O[C@]3(C(=O)N(Cc4cccc(N5C(=O)c6cccc7cccc5c67)c4)c4ccccc43)[C@H]2C)cc1 | 1.37 | -5.22 | -0.0227 | 0.911 | 0.506 | -0.0256 | -0.0192 | 0.406 | 0.868 | 0.664
O=C1C2C=CC(C(O)c3ccc4c(c3)OCO4)N(Nc3ccc([N+](=O)[O-])cc3)C2C(=O)N1c1ccccc1 (stereo not given) | 1.12 | -0.133 | 0.219 | -0.182 | -0.429 | -0.0445 | -0.0968 | -0.418 | -0.181 | 0.177
COC(=O)C(CC#Cc1ccc2c(c1)[C@]1(C(=O)N2)[C@H](c2ccc(O)cc2)N2[C@H](c3ccccc3)[C@H](c3ccccc3)OC(=O)[C@H]2[C@@H]1C(=O)N1CCN(c2ncccn2)CC1)C(=O)OC | 0.584 | -0.305 | -0.0195 | 1.1 | -0.0671 | -0.0748 | -0.0143 | 0.36 | 0.683 | 2.4
COC(=O)[C@@]1(Cc2ccc(OC)cc2)[C@H]2c3cc(C(=O)N4CCCC4)n(CCc4ccc(O)c(O)c4)c3C[C@H]2CN1C(=O)c1ccccc1 | -1.4 | -1.1 | -0.618 | 1.39 | 0.679 | -0.0057 | -0.0977 | 1.12 | 2.24 | 0.0407
O=C1C2C=CC(C(O)c3cc(C(F)(F)F)cc(C(F)(F)F)c3)N(Nc3ccccc3)C2C(=O)N1c1ccccc1 (stereo not given) | 1.44 | -0.761 | -0.457 | 0.925 | 0.388 | -0.0425 | -0.358 | 0.341 | 1.07 | 0.63
CCCCC(=C=CC[C@@H](O)c1cccc(OCCO)c1)C[C@@H](O)c1ccccn1 | 1.35 | -0.617 | 0.229 | 1.16 | -0.946 | -0.0735 | -0.0553 | 0.144 | 1.25 | 1.16
O=C1C[C@@](C(=O)NCc2ccccc2)(c2ccc([N+](=O)[O-])cc2)[C@@H](c2ccc(CO)cc2)N1CC12CC3CC(CC(C3)C1)C2 | 1.37 | -2.95 | 0.31 | 0.35 | 0.159 | -0.101 | -0.512 | -0.374 | 0.538 | 0.766
